Results from PubChem BioAssay AID1159580 (chemical genetic matrix, 2015).
About 2,000 (36%) of roughly 5,500 compounds were called active. Another 18% or so got no clear call; they are omitted. Cut-off read from the data, not from the text of the source: active = normalized growth mostly below about 0.91 (no sharp cut-off); inconclusive = no clear call, values can overlap the other calls; inactive = mostly above about 0.92. This is one part of the list.

Test: chemical genetic growth profiling, strain panel (AID 1159580);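 note: tested at 20 µM; growth read once vehicle control cultures reached saturation at 30 °C; 1 = growth at the plate median or of vehicle wells; lower values mean less growth of the strain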
Conditions: S. cerevisiae deletion strains, growth OD
[1] = locus YDL101C, strain DUN1, hits give low values
[2] = locus YHR030C, strain SLT2, hits give low values

Measured: normalized growth

CCCCC#Cc1ccc(C(=O)NNC(=O)Nc2cc(Cl)cc(Cl)c2)o1
inactive: locus YAL013W, strain DEP1, hits give low values 1.03 | locus YBR229C, strain ROT2, hits give low values 1.01 | locus YCL061C, strain MRC1, hits give low values 0.981 | [1] 1.02 | locus YDR150W, strain NUM1, hits give low values 0.963 | locus YEL061C, strain CIN8, hits give low values 0.963 | locus YGR078C, strain PAC10, hits give low values 1 | [2] 1.01 | locus YHR087W, strain rtc3, hits give low values 1.01 | locus YJR043C, strain POL32, hits give low values 0.998 | locus YJR075W, strain HOC1, hits give low values 0.973 | locus YLR039C, strain RIC1, hits give low values 1.03 | locus YLR058C, strain SHM2 (second series), hits give low values 1.01 | locus YLR085C, strain ARP6, hits give low values 1.07 | locus YLR262C, strain YPT6, hits give low values 1.05 | locus YML094W, strain GIM5, hits give low values 1 | locus YMR219W, strain ESC1, hits give low values 1.01 | locus YMR263W, strain SAP30, hits give low values 1.07 | locus YMR307W, strain GAS1, hits give low values 1 | locus YNL128W, strain TEP1, hits give low values 0.995 | locus YNL153C, strain GIM3, hits give low values 0.995 | locus YNL298W, strain CLA4 (second series), hits give low values 1.03 | locus YNL322C, strain KRE1, hits give low values 1.03 | locus YNR030W, strain Alg12, hits give low values 0.995 | locus YPL055C, strain LGE1, hits give low values 1.03 | locus YPL241C, strain CIN2, hits give low values 1.02 | locus YPR135W, strain CTF4, hits give low values 0.931

O=C(Nc1cc(Cl)cc(Cl)c1)c1cc(Br)ccc1O
inactive: locus YAR019C, strain CDC15, hits give low values 0.944 | locus YBL105C, strain PKC1, hits give low values 0.958 | locus YBR135W, strain CKS1, hits give low values 0.946 | locus YBR136W, strain MEC1, hits give low values 0.949 | locus YBR160W, strain CDC28, hits give low values 0.955 | locus YDL017W, strain CDC7, hits give low values 0.942 | locus YDL028C, strain MPS1, hits give low values 0.955 | [1] 0.985 | locus YDL108W, strain KIN28, hits give low values 0.953 | locus YDL132W, strain cdc53, hits give low values 0.933 | locus YDL214C, strain PRR2, hits give low values 0.849 | locus YDR052C, strain DBF4, hits give low values 0.925 | locus YDR054C, strain cdc34, hits give low values 0.939 | locus YDR226W, strain ADK1, hits give low values 0.935 | locus YDR477W, strain SNF1, hits give low values 0.872 | locus YER123W, strain YCK3, hits give low values 0.774 | locus YER133W, strain GLC7, hits give low values 0.831 | locus YFL009W, strain cdc4, hits give low values 0.936 | locus YFL029C, strain CAK1, hits give low values 0.942 | locus YFR003C, strain YPI1, hits give low values 0.949 | locus YFR019W, strain FAB1, hits give low values 0.91 | locus YFR028C, strain CDC14, hits give low values 0.94 | locus YGR040W, strain KSS1, hits give low values 0.888 | locus YGR052W, strain FMP48, hits give low values 0.847 | locus YHR079C, strain IRE1, hits give low values 0.68 | locus YHR082C, strain KSP1, hits give low values 0.964 | locus YHR205W, strain SCH9, hits give low values 0.656 | locus YIL147C, strain SLN1, hits give low values 0.945 | locus YJL095W, strain BCK1, hits give low values 0.76 | locus YJL128C, strain PBS2, hits give low values 0.959 | locus YJR016C, strain ILV3, hits give low values 0.944 | locus YJR066W, strain TOR1 (second series), hits give low values 0.774 | locus YJR066W, strain TOR1, hits give low values 0.792 | locus YKL048C, strain ELM1, hits give low values 0.848 | locus YKL067W, strain YNK1, hits give low values 0.799 | locus YKL101W, strain HSL1, hits give low values 0.853 | locus YKL193C, strain SDS22, hits give low values 0.936 | locus YKL203C, strain TOR2, hits give low values 0.86 | locus YLR113W, strain HOG1, hits give low values 0.892 | locus YLR133W, strain CKI1, hits give low values 0.821 | locus YLR403W, strain SFP1, hits give low values 0.747 | locus YML070W, strain DAK1, hits give low values 0.872 | locus YMR001C, strain CDC5, hits give low values 0.941 | locus YMR205C, strain PFK2 (second series), hits give low values 0.858 | locus YMR277W, strain FCP1, hits give low values 0.945 | locus YNL006W, strain LST8, hits give low values 0.938 | locus YNL020C, strain ARK1, hits give low values 0.738 | locus YNL161W, strain CBK1, hits give low values 0.947 | locus YNL183C, strain NPR1, hits give low values 0.917 | locus YNL207W, strain RIO2, hits give low values 0.955 | locus YNL222W, strain SSU72, hits give low values 0.949 | locus YNL307C, strain MCK1 (second series), hits give low values 0.703 | locus YOL078W, strain AVO1, hits give low values 0.952 | locus YOL136C, strain PFK27, hits give low values 0.767 | locus YOR061W, strain CKA2, hits give low values 0.749 | locus YOR119C, strain RIO1, hits give low values 0.925 | locus YOR231W, strain MKK1, hits give low values 0.888 | locus YOR329C, strain SCD5, hits give low values 0.948 | locus YPL031C, strain PHO85, hits give low values 0.841 | locus YPL153C, strain RAD53, hits give low values 0.84 | locus YPL204W, strain HRR25, hits give low values 0.801 | locus YPL209C, strain IPL1, hits give low values 0.945 | locus YPL256C, strain CLN2, hits give low values 0.871 | locus YPR025C, strain CCL1, hits give low values 0.951 | locus YPR106W, strain ISR1, hits give low values 0.971 | locus YPR111W, strain DBF20, hits give low values 0.96 | strain NNK1, hits give low values 0.964 | strain TSCII, hits give low values 0.942
active: locus YGR092W, strain DBF2, hits give low values 0.405 | [2] 0.816 | locus YJL157C, strain FAR1, hits give low values 0.698
